These results are taken from PubChem BioAssay (EPA / NIEHS).

Results filed as inconclusive are left out. Activity calls are given as the source filed them. The calls were made as follows: active = hit-call score of the fitted dose curve at least 0.9, where 1 is the maximum; inconclusive = response in the unintended direction; inactive = score below 0.9.

In this experiment the target is human Caspase 10 (CASP10), CASP10 (gene 843) (UniProt Q92851). The experiment can be described thus: NVS_ENZ_hCASP10: NovaScreen (NVS) Enzymatic Assay for human Caspase 10 (CASP10) (AID 2283133). Here is the method: NVS_ENZ_hCASP10 is a biochemical, single-readout assay that uses extracted gene-proteins from E. coli in a cell-free assay. Measurements were taken 1 hour after chemical dosing in a 96-well plate.NVS_ENZ_hCASP10 is one of one assay component(s) measured or calculated from the NVS_ENZ_hCASP10 assay. It is designed to make measurements of enzyme activity, a form of enzyme reporter, as detected with fluorescence intensity signals by Fluorescence technology.Data from the assay component NVS_ENZ_hCASP10 was analyzed into 1 assay endpoint. This assay endpoint, NVS_ENZ_hCASP10, was analyzed in the positive analysis fitting direction relative to DMSO as the negative control and baseline of activity. Using a type of enzyme reporter, loss-of-signal activity can be used to understand changes in the enzymatic activity as they relate to the gene CASP10. Furthermore, this assay endpoint can be referred to as a primary readout, because this assay has produced multiple assay endpoints where this one serves a enzymatic activity function. To generalize the intended target to other relatable targets, this assay endpoint is annotated to the protease intended target family, where the subfamily is cysteine protease.
Sequence of human Caspase 10 (CASP10), CASP10 (gene 843) (Q92851 whole entry, looked up): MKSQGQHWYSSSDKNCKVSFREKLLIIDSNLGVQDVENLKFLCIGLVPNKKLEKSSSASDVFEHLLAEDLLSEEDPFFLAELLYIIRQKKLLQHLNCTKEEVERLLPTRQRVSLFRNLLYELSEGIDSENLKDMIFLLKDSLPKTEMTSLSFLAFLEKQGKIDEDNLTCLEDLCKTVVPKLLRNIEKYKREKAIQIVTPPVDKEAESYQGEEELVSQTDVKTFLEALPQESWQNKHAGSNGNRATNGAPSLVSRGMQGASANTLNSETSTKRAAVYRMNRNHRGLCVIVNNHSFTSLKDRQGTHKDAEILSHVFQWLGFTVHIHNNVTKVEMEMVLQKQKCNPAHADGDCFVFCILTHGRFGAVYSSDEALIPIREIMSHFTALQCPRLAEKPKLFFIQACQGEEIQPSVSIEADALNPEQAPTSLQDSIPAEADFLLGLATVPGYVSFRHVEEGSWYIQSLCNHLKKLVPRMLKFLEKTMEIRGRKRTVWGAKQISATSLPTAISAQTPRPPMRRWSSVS
Binding assays used specific radioligands (tritiated, iodinated) with non-radioactive competitive displacement ligands in agonist or antagonist protocols (as indicated) and various reference compounds and inhibitors to titrate specific binding to receptors and transporters. Most enzyme assays (CYPs, kinases, phosphatases, proteases, HDACs) used recombinant protein and specific substrates (fluorescence mostly, some colorimetric and radioactive) and inhibitors, followed by a biochemical separation of substrate and product. All assays for the biochemical HTS were initially run in duplicate at a single concentration (10 uM for CYP450 assays and 25 uM for all others). Assay-chemical combinations meeting a pre-defined threshold (e.g., 30% inhibition and other criteria defined below) were then run in singleton concentration-response format with maximum concentration of 20 uM for CYPs and 50 uM for all others. Each assay was run with positive and negative controls, and concurrent controls on every plate. The follow-up (secondary) screen tested active chemical-pairs in concentration series, as well as a few additional assays not tested in the primary screen, some selected negative inactives, and several cases re-run in the concentration series for confirmatory purposes.
For the compound `O=C1CCC(C2CCCCC2)CC1`, the compound was classed as inactive.

Turning to `CCN(Cc1cccc(S(=O)(=O)O)c1)c1ccc(C(=C2C=CC(=[N+](CC)Cc3cccc(S(=O)(=O)O)c3)C=C2)c2ccccc2S(=O)(=O)[O-])cc1`, the outcome was inactive.

`CCCCCCCCCCCCCCOS(=O)(=O)O`: the outcome was inactive.

On to `CN1C(=O)CC[C@H]1c1cccnc1`, for which the call was inactive.

For `Cc1oc(-c2ccccc2)nc1CCOc1ccc(C[C@H](Nc2ccccc2C(=O)c2ccccc2)C(=O)O)cc1`, the result was inactive.

As for `S=C(S)NCCNC(=S)S.[Mn+2].[S-]C([S-])=NCCN=C([S-])[S-].[Zn+2]`, the call was inactive.

`O=C(O)c1[nH]n(-c2ccc(S(=O)(=O)O)cc2)c(=O)c1N=Nc1ccc(S(=O)(=O)O)cc1`: the compound was called inactive.

Turning to `CN(C)c1ccc(C(=C2C=CC(=[N+](C)C)C=C2)c2ccc(N(C)C)cc2)cc1`, the result was inactive.

As a reminder, the AC50 is the concentration at which the activity in the assay is half-maximal. For `Oc1cc2ccccc2c2ccccc12`, the AC50 is 11.1 µM (active).

Turning to `O=C(O)CCCCC(=O)O`, the AC50 is 11.4 µM (active).

Turning to `CCCCCCCCCCCCCCCCOS(=O)(=O)O`, the result was inactive.

For the compound `Cc1c2ccccc2c(C)c2c1ccc1ccccc12`, the compound was called inactive.

In the case of `CN1C(=O)N(c2ccccc2Br)Cc2cnc(Nc3ccc4c(c3)OCC(CO)O4)nc21` (stereo not given), the compound was called inactive.

Regarding `C[Si]1(C)O[Si](C)(C)O[Si](C)(C)O[Si](C)(C)O1`, the compound was called inactive.

Take `COc1ccc2c(c1)c(CC(=O)O)c(C)n2C(=O)c1ccc(Cl)cc1`: the result was inactive.
